Data on four molecules can be found in PubChem BioAssay (NCI).

Some test systems named below: K-562 leukemia; MALME-3M melanoma; MDA-MB-231 breast; RXF 393 renal; SF-268 CNS; SF-295 CNS; SF-539 CNS; UACC-257 melanoma; M14 melanoma; HCT-15 colon; HT29 colon; SNB-75 CNS; SNB-19 CNS; U251 CNS; PC-3 prostate; SK-MEL-5 melanoma; UACC-62 melanoma; LOX IMVI melanoma; SK-MEL-28 melanoma; SK-MEL-2 melanoma.
What all share (assay): NCI-60 one-dose screen, 48 h (100 = growth as untreated, 0 = no growth, -100 = all killed)
Holding throughout (settings): 10 µM

Compounds without any hit were thinned out: in the full panel of roughly 83,000, 20% have a hit.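 Single-concentration screen, 48 h exposure, 96-well plates. Endpoint: percent growth. Below 10 = active.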 A number with no mark means an inactive call. Calls of active or inactive are those of the source.

`Cc1cc(NCCCN(C)C)c2ccc3c(ccc4c(NCCCN(C)C)cc(C)nc43)c2n1`: the growth is -52.9% (active) in the experiment on K-562 leukemia; -89.2% (active) in the experiment with MALME-3M melanoma; -77.4% (active) with MDA-MB-231 breast; -83.4% (active) in the experiment with RXF 393 renal; -86.1% (active) in the experiment with SF-268 CNS; -76.2% (active) in the experiment on SF-295 CNS. For the same molecule, the growth in the experiment on SF-539 CNS was -96% (active); in the experiment on UACC-257 melanoma it was -51.6% (active); with M14 melanoma it was -82.9% (active); in the experiment on HCT-15 colon, -34.6% (active); in the experiment with HT29 colon, -50.9% (active); in the experiment with SNB-75 CNS, -90% (active). For the same molecule, the growth was -32.8% (active) in the experiment with SNB-19 CNS; -30.5% (active) in the experiment on U251 CNS; -56.3% (active) with PC-3 prostate; -97.6% (active) in the experiment on SK-MEL-5 melanoma; -96.9% (active) in the experiment on UACC-62 melanoma; -76% (active) in the experiment with LOX IMVI melanoma. Also, the growth in the experiment with SK-MEL-28 melanoma was -97.6% (active); in the experiment with SK-MEL-2 melanoma, -62.8% (active).
Turning to `Cc1cnc(/C=N\NC(N)=S)c2cccc(N)c12`, the growth in the experiment on K-562 leukemia is 30.6%; with MDA-MB-231 breast, 34.2%; in the experiment on SF-268 CNS, 2.26% (active); in the experiment with SF-295 CNS it was -29.9% (active); in the experiment with SF-539 CNS, -47.9% (active); with UACC-257 melanoma, -30.6% (active). The growth with M14 melanoma was -24.7% (active); with HCT-15 colon it was 24.9%; in the experiment on HT29 colon, 35.8%; with SNB-75 CNS, -2.85% (active); in the experiment on SNB-19 CNS, 24%; with U251 CNS, 25%. Besides, the growth with PC-3 prostate is 29%; with SK-MEL-5 melanoma it was 54.8%; in the experiment on UACC-62 melanoma it was -15.7% (active); in the experiment on LOX IMVI melanoma it was 6.91% (active); in the experiment on SK-MEL-28 melanoma, 34.5%; with SK-MEL-2 melanoma it was -6.16% (active).
As for `CN1CCN(c2ccc3nc(-c4ccc5nc(-c6ccc(O)cc6)[nH]c5c4)[nH]c3c2)CC1`, the growth in the experiment on K-562 leukemia was 50.2%; in the experiment with MALME-3M melanoma it was 37.9%; in the experiment with MDA-MB-231 breast, 121%; in the experiment on RXF 393 renal, 37.3%; in the experiment with SF-268 CNS, 82.9%; with SF-295 CNS, 96.3%. For the same molecule, the growth in the experiment with SF-539 CNS is 77%; in the experiment on UACC-257 melanoma, 113%; in the experiment on HCT-15 colon, 94.3%; in the experiment with HT29 colon, 82.1%; in the experiment on SNB-75 CNS, 54.9%; with SNB-19 CNS it was 106%. Moreover, the growth in the experiment with U251 CNS was 87.5%; with PC-3 prostate, 69.7%; with SK-MEL-5 melanoma it was -19.3% (active); with UACC-62 melanoma, 39.5%; in the experiment with LOX IMVI melanoma, 93.9%; in the experiment on SK-MEL-2 melanoma, 108%.
For `CN(C)CCC(=O)c1c[nH]c2ccccc12`, the growth is 105% with MALME-3M melanoma; 115% in the experiment on MDA-MB-231 breast; 126% in the experiment with RXF 393 renal; 115% in the experiment with SF-268 CNS; 99.7% in the experiment with SF-295 CNS; 103% in the experiment on SF-539 CNS. The growth was 115% with UACC-257 melanoma; 101% in the experiment on M14 melanoma; 110% in the experiment on HCT-15 colon; 101% in the experiment with HT29 colon; 99.8% in the experiment with SNB-75 CNS; 112% in the experiment with SNB-19 CNS. Further, the growth was 106% in the experiment with U251 CNS; 84.3% in the experiment with PC-3 prostate; 113% in the experiment on SK-MEL-5 melanoma; 113% with UACC-62 melanoma; 103% with LOX IMVI melanoma; 115% with SK-MEL-28 melanoma. Also, the growth with SK-MEL-2 melanoma was 105%.
